Measured values: PubChem BioAssay (NCATS)
Results filed as inconclusive are left out. A call without a number means that no potency is given here. Calls of active or inactive are those of the source. Calls follow the shape of the dose curve; as a rule, active = well fitted inhibition curve with a large enough effect; inconclusive = small, poorly fitted or top-dose-only effect; inactive = flat fitted curve, though single readings scatter.

Assay: qHTS to identify inhibitors of the type 1 interferon - major histocompatibility complex class I in skeletal muscle: primary screen against the NCATS Pharmaceutical Collection (AID 1347407)
Conditions: human skeletal muscle cells, IFN-b-induced MHC-I HiBiT luminescence, 24 h; series mostly up to 45.9 µM
Text: Assay Submitter (PI): Travis B. Kinder Ph.D. & James Inglese Ph.D.
Assay Development and Screening Technology Laboratory (ADST)
National Center for Advancing Translational Sciences (NCATS), Rockville, MD
National Institute of Health (NIH), Bethesda, Maryland
Idiopathic inflammatory myopathies, collectively referred to as myositis, are a group of rare autoimmune diseases characterized by skeletal muscle inflammation, weakness, and usually accompanied by systemic pathologies of the skin, lungs, or vasculature. Current immunosuppressive therapies and glucocorticoids are often not curative and are accompanied by harsh side effects, especially in children with juvenile myositis. We initiated a drug repurposing and development program to identify more targeted, less toxic therapeutics to treat myositis. Although its cause is not known, muscle from a subset of patients have an abundance of the inflammatory type 1 interferon (IFN) and a down-stream product major histocompatibility complex class I (MHC class I), which are both thought to contribute to damage and weakness. We conducted quantitative high throughput screening on 6,576 compounds (4,679 unique) through a series of cell-based assays to identify those that inhibit the IFN-stimulated expression of MHC class I in muscle precursor cells (myoblasts). The compound identification and evaluation strategy utilized a primary screen with reporter-tagged MHC class I in genome-engineered myoblasts, ATP content counter screen for viability, HLA-ABC immunofluorescence secondary screen, and HLA-B RT-qPCR tertiary screen.
The primary screen utilized CRISPR/Cas9 genome-engineering of immortalized human myoblasts, C25cl48, where a pro-luminescent reporter HiBit was fused to the C-terminus of endogenous MHC class I allele HLA-B*08:01 (HLA-B HiBit myoblasts). HiBit is an 11 amino acid fragment of NanoLuc luminescent reporter (Promega Corporation), and when complexed to the larger LgBit fragment, the reconstituted enzyme produces light in the presence of furimazine substrate (Schwinn et al., 2018). Briefly, HLA-B HiBit myoblasts were plated into 1536-well plates, treated with 4.0 ng/ml human IFN-beta and 2,816 compounds from the NCATS Pharmaceutical Collection (NPC) that contains all drugs approved in the US, EU, and Japan (Huang et al., 2011) in an 8-point, 1:5 titration with a high final concentration of 46 uM. After 24 hrs of treatment, cells were assayed by Nano-Glo HiBiT Lytic Detection System (Promega) and luminescence measured by a ViewLux 1430 Ultra HTS (Perkin Elmer).
Huang R, Southall N, Wang Y, Yasgar A, Shinn P, Jadhav A, Nguyen D-T, Austin CP. 2011. The NCGC pharmaceutical collection: a comprehensive resource of clinically approved drugs enabling repurposing and chemical genomics. Sci Transl Med 3:80ps16. doi:10.1126/scitranslmed.3001862
Schwinn MK, Machleidt T, Zimmerman K, Eggers CT, Dixon AS, Hurst R, Hall MP, Encell LP, Binkowski BF, Wood K V. 2018. CRISPR-Mediated Tagging of Endogenous Proteins with a Luminescent Peptide. ACS Chem Biol 13:467-474. doi:10.1021/acschembio.7b00549
PROTOCOL TABLE (as described by Inglese et al., 2007)
SEQUENCE No. (e.g., 1, 2, 3, etc.); […] (e.g., Cells, Incubation, Reagent, etc.); VALUE; DESCRIPTION
1a; Cells; 5 uL; Use a Multidrop Combi (Thermo Scientific) to seed 350 cells/well into nine Greiner 1536 well white/solid bottom, high base, TC plates in 5 ul/well of iHSKM growth medium (GM) without dexamethasone into columns 1+2. Add metal lids with gas-exchange holes
1b; Cells; 5 uL; Use a Multidrop Combi (Thermo Scientific) to seed 350 cells/well into nine Greiner 1536 well white/solid bottom, high base, TC plates in 5 ul/well of iHSKM GM without dexamethasone + 4 ng/ml IFN-b into columns 3 - 48. Add metal lids with gas-exchange holes
2; Incubate; 1 hr; Incubate at 37 C, 5% CO2, 95% RH
[…]
In the case of `O=C(O)[C@@H]1CSCN1`, the Potency is reported as “inactive”. In the case of `CNCCC(Oc1ccc(C(F)(F)F)cc1)c1ccccc1` (stereo not given), the Potency is reported as “inactive”. With `CC(C)(C)NCC(O)COc1ccc(NC(=O)NC2CCCCC2)cc1` (stereo not given) the Potency was “inactive”. For `COc1cc2[nH]c(=O)[nH]c(=O)c2cc1OC`, the Potency was “inactive”. With `NCCNCCNCCNCCN` the activity change, negative = inhibition was 0.364% [at 9.18 µM] (inactive). In the case of `CC[C@@]1(c2ccccc2)NC(=O)N(C)C1=O`, the Potency is reported as “inactive”. For `C=Cc1c(C)c2cc3[nH]c(cc4nc(cc5nc(cc1[nH]2)C(C)=C5CCC(=O)O)C(CCC(=O)O)=C4C)c(C)c3C=C`, the Potency was “inactive”. In the case of `CCN(CC)CCCC(C)Nc1c2ccc(Cl)cc2nc2ccc(OC)cc12` (stereo not given), the Potency is reported as “inactive”. For `CCN(CC)C(=O)Nc1ccc(OCC(O)CNC(C)(C)C)c(C(C)=O)c1` (stereo not given), the Potency was “inactive”. For `NS(=O)(=O)c1cc2c(cc1C(F)(F)F)NC(Cc1ccccc1)NS2(=O)=O` (stereo not given), the Potency was “inactive”. With `Cc1ccc(C(C)C)cc2c(C)ccc1-2` the Potency was “inactive”. For `C[C@@H]1CCN(C(=O)[C@H](CCCN=C(N)N)NS(=O)(=O)c2cccc3c2NC[C@H](C)C3)[C@@H](C(=O)O)C1`, the Potency was “inactive”. With `CC(=O)Nc1ccc(/C=N/NC(N)=S)cc1` the Potency was “inactive”. For `c1ccc(CN(CC2=NCCN2)c2ccccc2)cc1`, the Potency was “inactive”. With `CCCn1cnc2c1c(=O)n(CCCCC(C)=O)c(=O)n2C` the Potency was “inactive”. In the case of `N[C@H](C(=O)O)c1ccc(O)cc1`, the Potency is reported as “inactive”. With `CCN(CC)CCOC(=O)C1(C2CCCCC2)CCCCC1` the Potency was “inactive”. In the case of `Cc1cc2nc3c(=O)[nH]c(=O)nc-3n(C[C@H](O)[C@H](O)[C@H](O)CO)c2cc1C`, the Potency is reported as “inactive”. In the case of `C[C@@H]1C[C@H]2[C@@H]3C[C@H](F)C4=CC(=O)C=C[C@]4(C)[C@@]3(F)[C@@H](O)C[C@]2(C)[C@@]1(O)C(=O)CO`, the Potency is reported as “inactive”. In the case of `CN(N=O)C(=O)N[C@@H]1[C@@H](O)[C@H](O)[C@@H](CO)O[C@@H]1O`, the Potency is reported as “inactive”. In the case of `Cc1cccc(Nc2cc(Cl)nc(SCC(=O)O)n2)c1C`, the Potency is reported as “inactive”. In the case of `CC(C)c1c(C(=O)Nc2ccccc2)c(-c2ccccc2)c(-c2ccc(F)cc2)n1CC[C@@H](O)C[C@@H](O)CC(=O)O`, the Potency is reported as “inactive”. With `Cc1ncc(COP(=O)(O)O)c(C=O)c1O` the Potency was “inactive”. For `C[C@H](N)[C@H](O)c1cccc(O)c1`, the Potency was “inactive”. In the case of `CCN(CC)CCNC(C(=O)OCCC(C)C)c1ccccc1` (stereo not given), the Potency is reported as “inactive”. In the case of `CC(O)COc1ccccc1` (stereo not given), the Potency is reported as “inactive”. With `OCC(O)CN1CCN(c2ccccc2)CC1` (stereo not given) the Potency was “inactive”. With `O=C(Oc1ccccc1C(=O)O)c1ccccc1O` the Potency was “inactive”. In the case of `CC1(C)[C@@H]2CC[C@@]1(C)C(=O)C2`, the Potency is reported as “inactive”. With `O=S(=O)(O)NC1CCCCC1` the Potency was “inactive”. With `Nc1ccc(S(=O)(=O)Nc2ccccc2)cc1` the Potency was “inactive”. For `C#CCN(C)Cc1ccccc1`, the Potency was “inactive”. For `O=c1[nH]c(=O)c2[nH]c(=O)[nH]c2[nH]1`, the activity change, negative = inhibition was -11.3% [at 9.18 µM] (inactive). With `COC(=O)C1=C(C)NC(C)=C(C(=O)OC)C1c1ccccc1[N+](=O)[O-]` the Potency was “inactive”. For `CCCCOC(=O)c1ccc(O)cc1`, the Potency was “inactive”. In the case of `O=c1cc[nH]c(=O)[nH]1`, the Potency is reported as “inactive”. In the case of `O=C1Nc2ccc(Cl)cc2[C@@](C#CC2CC2)(C(F)(F)F)O1`, the Potency is reported as “inactive”. In the case of `CCCCC/C(C=O)=C\c1ccccc1`, the Potency is reported as “inactive”. In the case of `CC1(C)S[C@@H]2[C@H](NC(=O)Cc3ccccc3)C(=O)N2[C@H]1C(=O)O` (tested in a mixture with another compound), the Potency is reported as “inactive”. In the case of `OCc1cc(C(O)CNCCCCCCOCCCCc2ccccc2)ccc1O` (stereo not given), the Potency is reported as “inactive”.
